Assay results published in the supplement of paper PMC8726507.
Values without a mark were called inactive.

Each molecule was assayed on Plasmodium falciparum NF54-HGL (transmission to Anopheles stephensi) (assay: percentage of barcode signal found in uninfected mosquitoes (transmission-blocking activity); higher = stronger blocking of transmission to mosquito, active = 80 or more). Conditions: 10 µM; gametocyte preincubation time 24 h; readout time post-feed 8 days.
Description: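 The mixture was fed to Anopheles stephensi in 96-well plates as blood meals tagged with DNA-barcoded Asaia bacteria. Eight days later, mosquitoes were classed infected or uninfected by luminescence (mean + 5 SD of unfed controls). Barcodes were quantified by Luminex MagPlex-TAG in the pooled uninfected and infected Asaia cultures, background-corrected, and the score is % of barcode signal in uninfected mosquitoes = 100*Iu/(Iu+Ii).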
CC(=O)Nc1ccc(NC(=O)c2cc(-c3cc(Cl)ccc3O)[nH]n2)cc1 was tested, and the “percentage of barcode signal found in uninfected mosquitoes” value (“percentage of barcode signal found” for short) was 27.4%. c1ccc(Oc2ccc(-c3cc(C4CCOCC4)[nH]n3)cc2)cc1 was tested, and the “percentage of barcode signal found” value was 10.6%. CS(=O)(=O)c1ccc(C(=O)N(CC2CCCO2)c2nc3ccccc3s2)cc1[N+](=O)[O-] (stereo not given) was tested, and the “percentage of barcode signal found” value was 63.1%. In the case of CNC(=O)c1cc(S(=O)(=O)N2CCN(c3ccccn3)CC2)cs1, the “percentage of barcode signal found” value is reported as 37.8%. For Cc1ccc(S(=O)(=O)N2CCN(C(=O)c3cc(-c4ccccc4)[nH]n3)CC2)cc1, the “percentage of barcode signal found” value was 69.8%. For Cc1noc(C)c1C(=O)N1CCCC(c2[nH]c3c(C)cccc3c2-c2ccncc2)C1 (stereo not given), the “percentage of barcode signal found” value was 69.1%. FC(F)(F)c1cnc(Sc2nnc(-c3ccncc3)o2)c(Cl)c1 was tested, and the “percentage of barcode signal found” value was 68.8%. For O[C@@H](c1cc(C(F)(F)F)nc2c(C(F)(F)F)cccc12)[C@H]1CCCCN1, the “percentage of barcode signal found” value was 43.2%. CO[C@@H](C(=O)N1Cc2[nH]nc(NC(=O)c3ccc(N4CCN(C)CC4)cc3)c2C1)c1ccccc1 was tested, and the “percentage of barcode signal found” value was 68.7%. In the case of N=C(N)c1ccc(-c2cc(-c3ccccc3)on2)cc1, the “percentage of barcode signal found” value is reported as 33.2%. With O=C(NC1CC1)c1ccc(N2CCOc3ccc(Cl)cc32)s1 the “percentage of barcode signal found” value was 49.7%. In the case of CN1CCN(c2cc(-c3ccc(F)cc3)nc(-c3ccncc3)n2)CC1, the “percentage of barcode signal found” value is reported as 1.2%. Cc1ccc2[nH]c3c(NCCN(C)C)ncnc3c2c1 was tested, and the “percentage of barcode signal found” value was 40.6%. For O=C(Nc1nc(-c2ccccn2)cs1)c1cncn1-c1ccccc1, the “percentage of barcode signal found” value was 21.4%. In the case of Cn1ncc2c(N3CCOCC3)nc(NCCc3c[nH]c4ccccc34)nc21, the “percentage of barcode signal found” value is reported as 64.2%. In the case of CCC(Sc1nc2ccccc2o1)C(=O)Nc1nccs1 (stereo not given), the “percentage of barcode signal found” value is reported as -4.79%. For O=C(c1ccc(NCCO)cc1)C1C[C@H]1c1ccc(Cl)cc1 (stereo not given in full), the “percentage of barcode signal found” value was 39.6%. With CN1CCN(CCCOc2ncc(Nc3ncc(-c4ccc(C(F)(F)F)c(F)c4)nc3C(N)=O)cn2)CC1 the “percentage of barcode signal found” value was 75.6%. With Cc1nnc(NC(=O)c2cn(-c3ccccc3)nc2-c2ccccc2C)o1 the “percentage of barcode signal found” value was 81% (active). For COc1cccc(OCC(=O)c2ccc(Br)cc2)c1, the “percentage of barcode signal found” value was 13.7%. COc1ccc(-c2nc(-c3cccc(NC(=O)Cc4ccc(F)cc4)c3)no2)cc1OC was tested, and the “percentage of barcode signal found” value was 5.39%. CNC1C(OC2C(OC3C(O)C(O)C(NC(=N)N)C(O)C3NC(=N)N)OC(C)C2(O)C=O)OC(CO)C(O)C1O (stereo not given) was tested, and the “percentage of barcode signal found” value was 47%. In the case of CC(=O)Oc1ccccc1C(=O)Nc1ncc([N+](=O)[O-])s1, the “percentage of barcode signal found” value is reported as 8.87%. For CCCNC(=O)N1CCC2(CC1)CC(=O)c1cc(C)ccc1O2, the “percentage of barcode signal found” value was 11.9%. In the case of COc1cccc(-n2nnnc2S(=O)(=O)Cc2ccccc2)c1, the “percentage of barcode signal found” value is reported as 90.4% (active). In the case of Nc1nccc2ccc(-c3ccc4nccn4c3)cc12, the “percentage of barcode signal found” value is reported as 92.9% (active). In the case of FC(F)(F)c1nnc2ccc(Cl)nn12, the “percentage of barcode signal found” value is reported as 20.5%.

Same assay, conditions: 20 µM; gametocyte preincubation time 24 h; readout time post-feed 8 days
With Cc1ccc(-c2nc(CN(Cc3ccccn3)C(C)C)cs2)o1 the “percentage of barcode signal found” value was 81.4% (active). With CC(=O)NCC1CN(c2ccc(-c3ccc(CO)cc3)c(F)c2)C(=O)O1 (stereo not given) the “percentage of barcode signal found” value was 30.3%. O=C(OCc1ccccc1)N1CCC(c2cc(-c3ccncc3)c(-c3ccc(F)cc3)[nH]2)CC1 was tested, and the “percentage of barcode signal found” value was 16.8%. In the case of CN1CCC(c2cc(-c3ccncc3)c(-c3ccc(F)cc3)[nH]2)CC1, the “percentage of barcode signal found” value is reported as 78.1%. In the case of CNc1cc(C)nc(C2CN(C(=O)c3n[nH]c4ccccc34)CCO2)c1 (stereo not given), the “percentage of barcode signal found” value is reported as 35.5%. In the case of CC(C)=CCC/C(C)=C\CNCCNC1C2CC3CC(C2)CC1C3 (stereo not given), the “percentage of barcode signal found” value is reported as 81.8% (active). For COc1cc(C2=NCCN2)ccc1-c1cn(-c2cccc(C3=NCCN3)c2)nn1, the “percentage of barcode signal found” value was 46%. For Cc1nc(-c2ccccn2)nc(N(C)CCc2ccccc2)c1Cl, the “percentage of barcode signal found” value was 92% (active). With OCc1ccc(-c2cncc(Nc3cccc(Cl)c3)c2)cc1 the “percentage of barcode signal found” value was 4.28%. For CO[C@H]1/C=C/O[C@@]2(C)Oc3c(C)c(O)c4c(O)c(/c(=C/NN5CCN(C)CC5)c(O)c4c3C2=O)=N\C(=O)/C(C)=C\C=C/[C@H](C)[C@H](O)[C@@H](C)[C@@H](O)[C@@H](C)[C@H](OC(C)=O)[C@@H]1C, the “percentage of barcode signal found” value was 20.2%. With Cc1cc(NCCc2ccccc2)nc(NC(=N)Nc2ccc(Cl)cc2)n1 the “percentage of barcode signal found” value was 75.8%. c1ccc(Oc2ccc(-c3cc(CN4CCOCC4)[nH]n3)cc2)cc1 was tested, and the “percentage of barcode signal found” value was 3.15%. For CNC(=O)CNc1nc(-c2ccccn2)nc2scc(-c3ccccc3)c12, the “percentage of barcode signal found” value was 69.6%.
